According to the supplement of paper PMC8183993:
Structures can show the parent of a compound that is named as a salt. ± gives the standard deviation of the averaged measurements. Whole data set: some 3,100 compounds, median “mean cytoplasmic OPP incorporation (global translation) relative to DMSO” near 100, cut for the lowest 2% near 56. The full list was thinned out, with the lowest values kept by preference.

tested on: U2OS; assay: mean cytoplasmic OPP incorporation (global translation) relative to DMSO (% of DMSO); higher = more protein synthesis; settings: 10 µM; 24 h
Experimental: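 Primary image-based screen in U2OS cells: compounds at 10 uM for 24 h, then a 1 h o-propargyl-puromycin (OPP) pulse, click labelling, and high-throughput microscopy. Mean cytoplasmic OPP intensity and nuclei count were normalised to DMSO wells within each plate (DMSO = 100) and averaged over triplicate plates.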

Row | SMILES | mean cytoplasmic OPP incorporation
1 | C[C@]12CC[C@H](O)C[C@H]1CC[C@@H]1[C@@H]2CC[C@]2(C)[C@@H](C3=CC(=O)OC3)CC[C@]12O [Digitoxigenin] | 26.3
2 | C[C@]12CC[C@H](O)C[C@@H]1CC[C@@H]1[C@@H]2CC[C@]2(C)C(=O)CC[C@@H]12 [Epiandrosterone] | 90.1
3 | C[C@]12CC[C@H](O)C[C@@H]1CC[C@@H]1[C@@H]2CC[C@]2(C)C(=O)CC[C@@H]12 | 95.2
4 | C[C@]12CC[C@@H](O)C[C@H]1CC[C@@H]1[C@@H]2CC[C@]2(C)C(=O)CC[C@@H]12 [3-alpha-Hydroxy-5-beta-androstan-17-one] | 89.8
5 | C[C@]12CC[C@@H](O)C[C@@H]1CC[C@@H]1[C@@H]2CC[C@]2(C)C(=O)CC[C@@H]12 [Androsterone] | 97.1
6 | C[C@]12CC[C@H](O)C[C@H]1CC[C@@H]1[C@@H]2C[C@@H](O)[C@]2(C)[C@@H](C3=CC(=O)OC3)CC[C@]12O [Digoxigenin] | 32
7 | CC(=O)O[C@H]1C[C@H](O[C@H]2[C@@H](O)C[C@H](O[C@H]3[C@@H](O)C[C@H](O[C@H]4CC[C@@]5(C)[C@H](CC[C@@H]6[C@@H]5C[C@@H](O)[C@]5(C)[C@@H](C7=CC(=O)OC7)CC[C@]65O)C4)O[C@@H]3C)O[C@@H]2C)O[C@H](C)[C@H]1O[C@@H]1O[C@H](CO)[C@@H](O)[C@H](O)[C@H]1O [Lanatoside C] | 27.8
8 | CC(=O)[C@H]1CC[C@H]2[C@@H]3CC[C@H]4C[C@H](O)CC[C@]4(C)[C@H]3C(=O)C[C@]12C [Alfaxalone] | 102
9 | CN(C)CCN(C)CCc1ccc(Cl)c(Cl)c1 [BD 1047 dihydrobromide] | 105
10 | CN(C(=O)Cc1ccc(Cl)c(Cl)c1)[C@H](CN1CCCC1)c1ccccc1 [ICI-199,441 hydrochloride] | 111
11 | CCCN(CCC)[C@@H]1CCc2c(OC)cccc2[C@@H]1C [(+)-UH 232 maleate] | 102
12 | NC(C(=O)O)c1nn[nH]n1 (racemic) [(RS)-(Tetrazol-5-yl)glycine] | 102
13 | CC1(C)[C@@H](O)C[C@H]2[C@](C)(O)[C@@H]3CC[C@@H]4[C@@H](O)[C@@]3(C[C@@H](O)[C@@]21O)C[C@@]4(C)O [Grayanotoxin III] | 102
14 | Clc1ccc(C2=CCCC3CCC2N3)cn1 (stereo unspecified) [UB 165 fumarate] | 97.7
15 | CCC(Oc1ccc(Cl)cc1)C(=O)OC1C[C@H]2CC[C@@H](C1)N2C (stereo partly specified) [SM-21 maleate] | 106
16 | N=C(NCc1ccc(Cl)cc1)SCCCc1c[nH]cn1 [Clobenpropit dihydrobromide] | 95.4
17 | CC(N)Cc1cnc[nH]1 (stereo unspecified) | 101
18 | C=CCN1CC[C@]2(C)c3cc(O)ccc3C[C@H]1C2C (single isomer, unassigned; (+)) | 105
19 | COc1ccc(C(=O)O[C@H]2CC[C@@]3(C)[C@@H]4CC[C@H]5[C@]6(O)C[C@H](O)[C@@]7(O)[C@@H](CN8C[C@@H](C)CC[C@H]8[C@@]7(C)O)[C@]6(O)C[C@@]53O[C@]24O)cc1OC [Veratridine] | 108

Row | SMILES | mean cytoplasmic OPP incorporation
20 | COc1ccc2[nH]cc(C3=CCNCC3)c2c1 | 101
21 | CC(C)(Cc1c[nH]c2ccc(Cl)cc12)NCCOc1ccccc1OCC1CC1 | 55.1
22 | Cn1cc(C(=O)C(=O)N[C@H]2CN3CCC2CC3)c2ccccc21 | 99.4
23 | OC(Cc1ccncc1)C(Cl)(Cl)Cl (stereo unspecified) | 104
24 | C=C(C)CN1CC[C@@]23c4c5ccc(O)c4O[C@H]2c2[nH]c4ccccc4c2C[C@]3(O)C1C5 [SDM25N hydrochloride] | 95.8
25 | O=Cc1cn(Cc2ccc(Cl)cc2)c2ccccc12 [Oncrasin 1] | 83.4
26 | CN1C(=O)[C@]23CC4=CC=C[C@H](O)[C@H]4N2C(=O)[C@@]1(CO)SS3 [Gliotoxin] | 33.6
27 | CCC[C@@H]1CC2=CC(=O)CC[C@]2(C)[C@H]2CC[C@@]3(C)[C@@H](CC[C@@]3(O)CCC(=O)O)[C@H]12 | 96.1
28 | Oc1ccc2c3c1O[C@H]1c4c(c5ccccc5n4Cc4ccccc4)C[C@@]4(O)C(C2)N(CC2CC2)CC[C@]314 [N-Benzylnaltrindole hydrochloride] | 111
29 | Cc1nc(N)sc1CCN [Amthamine dihydrobromide] | 107
30 | C[C@@H]1O[C@@H](O[C@H]2C[C@@H](O)[C@]3(CO)[C@H]4[C@H](O)C[C@]5(C)[C@@H](C6=CC(=O)OC6)CC[C@]5(O)[C@@H]4CC[C@]3(O)C2)[C@H](O)[C@H](O)[C@H]1O [Ouabain] | 47 ± 1.8
31 | Cc1ncc(CN2CC=C(c3ccccc3)CC2)c(N)n1 | 101
32 | CC(CN)CC(=O)O (stereo unspecified) [3-Methyl-GABA] | 102
33 | CC1(C)[C@H](C(=O)O[C@H](C#N)c2cccc(Oc3ccccc3)c2)[C@@H]1C=C(Br)Br [Deltamethrin] | 101
34 | O=C1NC(=O)c2c1c1c3ccccc3n3c1c1c2c2ccccc2n1[C@H]1CC[C@@H]3O1 | 91.2
35 | O=C(O)C1=CCCN(CCOC(c2ccc(C(F)(F)F)cc2)c2ccc(C(F)(F)F)cc2)C1 [CI 966 hydrochloride] | 97.6
36 | COc1cc(N)c(Cl)cc1C(=O)NC1CN2CCC1CC2 (stereo unspecified) [Zacopride hydrochloride] | 104
37 | C[CH2][Hg][S]c1ccccc1C(=O)[O-].[Na+] [Thimerosal] | 15.5
38 | O=C(O)/C=C/CO [trans-4-Hydroxycrotonic acid] | 105

Row | SMILES | mean cytoplasmic OPP incorporation
39 | C[C@@H]1C[C@@H]([C@H](O)CC2CC(=O)NC(=O)C2)C(=O)[C@@H](C)C1 [Cycloheximide] | 52.1 ± 35
40 | CC[N+](CC)(CCCNC1=CC(=O)C(NCCC[N+](CC)(CC)Cc2ccccc2)=CC1=O)Cc1ccccc1 [Benzoquinonium dibromide] | 101
41 | O=C1CSC(c2ccccc2Cl)c2cc(Cl)ccc2N1 (stereo unspecified) | 101
42 | CCOC(=O)c1ncn2c1CN(C)C(=O)c1cc(N=[N+]=[N-])ccc1-2 | 91.9
43 | Cn1c2c(c3ccccc31)CCNCC2 | 97.4
44 | Fc1ccc(C(OCCN2CCN(C/C=C/c3ccccc3)CC2)c2ccc(F)cc2)cc1 | 102
45 | CCCOc1ccc2[nH]cc(C3=CCNCC3)c2n1 | 103
46 | CC(=O)O[C@H]1CC[C@@]2(C)C(=CC[C@@H]3[C@@H]2CC[C@]2(C)C(=O)CC[C@@H]32)C1 [Dehydroisoandosterone 3-acetate] | 83.5
47 | C[C@@H]1CC[C@@]2(OC1)O[C@H]1C[C@H]3[C@@H]4CC=C5C[C@@H](O[C@@H]6O[C@H](CO)[C@@H](O[C@@H]7O[C@@H](C)[C@H](O)[C@@H](O)[C@H]7O)[C@H](O)[C@H]6O[C@@H]6O[C@@H](C)[C@H](O)[C@@H](O)[C@H]6O)CC[C@]5(C)[C@H]4CC[C@]3(C)[C@H]1[C@@H]2C [Dioscin (Collettiside III)] | 50.2
48 | C=CCN1C[C@H](C)N([C@H](c2ccc(C(=O)N(CC)CC)cc2)c2cccc(O)c2)C[C@H]1C | 111
49 | O=C1CC[C@@]2(O)[C@H]3Cc4ccc(O)c5c4[C@@]2(CCN3CC2CC2)[C@H]1O5 [Naltrexone hydrochloride dihydrate] | 108
50 | Oc1ccc2c3c1O[C@H]1c4[nH]c5c(c4C[C@@]4(O)[C@@H](C2)N(CC2CC2)CC[C@]314)C[C@@]1(O)[C@H]2Cc3ccc(O)c4c3[C@@]1(CCN2CC1CC1)[C@H]5O4 [nor-Binaltorphimine dihydrochloride] | 102
51 | O=C1/C(=C/c2ccccc2)C[C@@]2(O)[C@H]3Cc4ccc(O)c5c4[C@@]2(CCN3CC2CC2)[C@H]1O5 [BNTX maleate] | 34.8
52 | NCC(CS(=O)(=O)O)c1ccc(Cl)cc1 (stereo unspecified) [Saclofen] | 104
53 | C[C@@H]1O[C@@H](O[C@@H]2C=C3CC[C@@H]4[C@H](CC[C@]5(C)[C@@H](c6ccc(=O)oc6)CC[C@]45O)[C@@]3(C)CC2)[C@H](O)[C@H](O)[C@H]1O [Proscillaridin A] | 17.5
54 | Cc1ccc2cc3c(ccc4ccccc43)c3c2c1CC3 [3-Methylcholanthrene] | 114
55 | O=C(O)CCC(CP(=O)(O)O)C(=O)O (stereo unspecified) [PMPA (NAALADase inhibitor)] | 105
56 | CCOc1cncc(/C=C/CCNC)c1 [TC 2559 difumarate] | 97.5
